# From PubChem BioAssay
# Compounds with a hit are over-represented: about 7.8% of the library has one in this group of screens.
# Marburg entry inh – qHTS for inhibitors of binding or entry into cells for Marburg Virus; Marburg virus pseudotyped entry inhibition, cell reporter; Potency, µM (titrated, usually from 37.8 µM), inactives show at the top dose activity change, negative = inhibition, actives largely listed as inhibitors; 300,000 tested, 1.8% active; AID 540276, 2011; calls by dose curve; tested in HEK293 cells; note: potency is the fitted concentration of half-maximal effect
# LASV entry inh – qHTS for Inhibitors of binding or entry into cells for Lassa Virus; AID 540256, 2011; Potency, µM (highest dose often 37.9 µM), without a hit: top-dose activity change, negative = inhibition, most hits filed as inhibitors; Lassa virus pseudotype entry inhibition, cell reporter; 300,000 tested, 1.2% active; calls by dose curve; tested in HEK293 cells; note: potency is the fitted concentration of half-maximal effect; nearly all actives have a fitted effect of over 50% in size
# VACV Venus inh – qHTS for Stage-Specific Inhibitors of Vaccinia Orthopoxvirus: Venus Reporter Primary qHTS; 330,000 tested, 0.46% active; AID 720580, 2013; Vaccinia virus Venus reporter expression, fluorescence; Potency, µM (doses to about 36.5 µM), inactives show at the top dose activity change, negative = inhibition, usual class: inhibitors; calls by dose curve; tested in A549 cells; note: potency is the fitted concentration of half-maximal effect; nearly all actives have a fitted effect of over 30% in size
# Vaccinia mCherry – qHTS for Stage-Specific Inhibitors of Vaccinia Orthopoxvirus: mCherry Reporter Primary qHTS | AID 720579, 2013 | Vaccinia virus mCherry reporter infection, fluorescence | 310,000 tested, 0.63% active | Potency, µM (titrated, usually from 36.5 µM), for inactives: at the top dose activity change, negative = inhibition, usual class: inhibitors; calls by dose curve; tested in A549 cells; note: potency is the fitted concentration of half-maximal effect; nearly all actives have a fitted effect of over 35% in size
# HCV inh – qHTS Assay for Inhibitors of Hepatitis C Virus (HCV). AID 651820, 2012. Huh7.5.1 HCVcc-Cre infection, luciferase reporter, 44 h. 340,000 tested, 3.4% active. Potency, µM (doses to about 41.8 µM), for the others: top-dose activity change, negative = inhibition, usual class: inhibitors; active = well fitted inhibition curve with a large enough effect; inconclusive = small, poorly fitted or top-dose-only effect, or another doubt; inactive = no such curve, though single readings can be large or run the other way; note: potency is the fitted concentration of half-maximal effect
#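 1,000 cells/well; 4 h culture; + compound; + HCVcc-Cre (~0.5 moi); 44 h; luciferase substrate, RT 15 min; read 15 sec.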
# HCMV inh – qHTS Assay for inhibitors of the human cytomegalovirus (HCMV). HFF cells, HCMV-luciferase reporter, 72 h; active compounds read low. 410,000 tested, 4.5% active. activity change, negative = inhibition, % at 57.5 µM; in the data active = activity change below about -60%; inconclusive = no clear call, values can overlap the other calls; inactive = above about -39%
#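 Screen run at 2 compound doses on HFFs infected with reporter HCMV, MOI 1 PFU/cell. Luciferase activity from cell lysates at 72 h post infection gave inhibition relative to buffer-only and Salinomycin wells.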
# An asterisk follows results filed as active; i = inactive; ? = inconclusive; / = no result given; + = active, no number; ! = not confirmed by another sample; [ ] = remark or other dose. % is set by controls: 0 for no effect and ±100 for the full control effect.
SMILES,Marburg entry inh,LASV entry inh,VACV Venus inh,Vaccinia mCherry,HCV inh,HCMV inh
Cc1cc(C2=NNC(=NCCc3ccccc3)SC2)c(C)n1-c1c(C)n(C)n(-c2ccccc2)c1=O,1%[46.1 µM],-8%,8%,-3%,20%,-32
Clc1ccc(OCCSc2ncccn2)c(Br)c1,?,-25%,-13%,-13%,11µM*,93
CCOCCCn1c(C)nc2c(c1=O)c1nc3ccccc3nc1n2CCC1=CCCCC1,10µM*,?,-10%,/,-2%,?
CCOC(=O)COc1ccccc1C1C(C(=O)OC)=C(C)NC2=C1C(=O)c1ccccc12 (stereo not given),?,-7%[46.1 µM],-15%,-14%,/,-9
c1ccc(CN2CCC(Nc3ncnc4sccc34)CC2)cc1,-5%[46.1 µM],-3%,-20%,-30%,-4%,-29
CCOc1cc(-c2c(C)c(CC)nc(N)c2C#N)ccc1O,?,?,?,/,?,18
Cc1cccc2c1N(Cc1ccccc1OCCC(C)C)C(=O)C2=O,?,?,-27%,-28%,/,-93*
CC[N+](C)(CC)CCOC(=O)[C@@](O)(c1ccccc1)C1CCCCC1,22%,/,/,/,/,/
Cc1cccc(NC(=O)N2CCN(C(=O)c3nsc4ccccc34)CC2)c1C,/,1%[46.1 µM],-14%,-17%,/,+
COc1cc(OC)c(NC(=O)c2noc3c2CSc2ccccc2-3)cc1Cl,-7%[46.1 µM],?,1%,5%,/,-28
CCOC(=O)C1=C(CSc2nc(C)cc(C)c2C#N)OC(N)=C(C#N)[C@H]1c1cccs1,-29%[46.1 µM],/,/,/,/,/
Clc1ccc(-c2cc(-c3nnc4n3CCCCC4)c3ccccc3n2)cc1,-7%,6%,-10%,-16%,11%,-72*
Cc1cc(NC(=O)CCN2C(=O)C3C4CCC(C4)C3C2=O)c(C)cc1Br (stereo not given),2%,1%,/,/,?,-107*
CCO[C@@H]1OC(C(N)=O)=C[C@H](c2ccc3c(c2)OCO3)[C@H]1CCCO,/,/,-6%,i,16%,-95*
O=C(CSCc1ccc([N+](=O)[O-])cc1)N/N=C/c1cccnc1,20%[46.1 µM],9%,-1%,-8%,-10%,?
COc1cccc2c1nc(C)c1cc(C)oc12,-3%,-4%,-23%,-7%,5.6µM*,34
CCC(CO)Oc1cc(NCc2ccccc2)c2ncn(C(C)C)c2c1 (stereo not given),/,/,-16%,?,?,?
CC1(c2ccc(Cl)cc2)NC(=O)N(CC(=O)N2CCCC2)C1=O (stereo not given),13%,1%,/,/,16µM*,-11
CN1C(=O)C2(NCCc3c2[nH]c2ccccc32)c2ccccc21 (stereo not given),10%,-3%,-3%,/,4%,-5
O=C(NCCc1ccccc1)c1ccc2c(c1)OCCO2,0.45µM*,0.35µM*,-8%,i,22%,-79*
CN(C)c1ccc(N=Nc2nc3ccccc3n2C)cc1,/,/,/,/,10µM*,?
C/C(=N\NC(N)=S)C1(C)CCCCC1,-31%,-37%,?,?,-4%,-61*
COC(=O)c1ccc(COc2ccccc2/C=N/NS(=O)(=O)c2ccccc2)cc1,13µM*,-29%,/,/,10µM*,-86*
CCn1cc(C(=O)OCC(=O)Nc2cc(OC)cc(OC)c2)c(=O)c2ccc(C)nc21,3%[46.1 µM],?,-1%,6%,/,-37
CCOC(=O)C1=C(C)N=C2S[C@H](C)C(=O)N2[C@@H]1c1ccc(OC(C)=O)c(OC)c1,-13%,/,/,/,/,/
SMILES,Marburg entry inh,LASV entry inh,VACV Venus inh,Vaccinia mCherry,HCV inh,HCMV inh
C/C(=N\Nc1ccccn1)c1cccs1,-12%[46.1 µM],/,-5%,-5%,10µM*,114
CCOC(=O)Cc1csc(SCC(=O)Nc2cc(Cl)ccc2Oc2ccccc2)n1,?,2%,-28%,/,10µM*,-9
O=C1C=C(N(CCO)Cc2ccccc2)c2ccccc2C1=O,?,4.5µM*,?,11µM*,?,/
CCCc1ccc(S(=O)(=O)N2CCN(C(C)C(=O)NC3CCCC3)CC2)cc1 (stereo not given),-1%,?,-19%,i,?,-24
COc1ccc(OC)c2c(=O)cc(C(=O)O)[nH]c12,5%,7%,-6%,-8%,8%,17
CCOc1cc(NC(=O)c2ccco2)c(OCC)cc1NC(=O)COc1ccccc1C,?,-22%,/,/,?,?
COC(=O)[C@@H]1CCCN1Cc1ccc2c(c1)CN(Cc1nccs1)CCO2,/,/,-10%,i,/,/
N=C(N)SCCN,35µM*!,22%,-5%,-20%,-13%,21
C[C@]12CC[C@H]3[C@@H](CC[C@]4(O)C[C@@H](O)CC[C@]34C=O)[C@@]1(O)CC[C@@H]2C1=CC(=O)OC1,/,/,1µM*,1µM*,0.56µM*,-99*
CC(=O)Nc1nc2c(ccc3ccccc32)s1,/,/,/,/,?,119
O=C(COC(=O)/C=C/c1ccccc1)NC1CCS(=O)(=O)C1 (stereo not given),/,/,/,/,16%,0
CCOc1ccccc1NC(=O)C(Sc1ccccc1)c1ccccc1 (stereo not given),?,13µM*,-18%,i,-16%,-33
COc1ccc(S(=O)(=O)Nc2ccc3c(c2)n(C)c(=O)n3C)cc1OC,-5%[46.1 µM],?,-7%,-4%,3.2µM*,191
CC1CCCC=CC2CC(OC(=O)CN(C)C)CC2C(O)C=CC(=O)O1 (stereo not given),?,1.4µM*,?,?,0.56µM*,-98*
COC(C(=O)Nc1ccc(S(=O)(=O)Nc2ccc(F)cc2)cc1)c1ccccc1 (stereo not given),7.9µM*,?,?,?,0%,-62*
CC(=O)c1c(C)nc2ccccn12,0%,/,/,/,18%,-30
O=S(=O)(Nc1cccc(-c2cn3cccnc3n2)c1)c1ccc(-c2ccccc2)cc1,-20%,10%,-13%,/,4.5µM*,-77*
COC(=O)c1c(OCc2ccccn2)cc(=O)n2c1CCN(Cc1ccc3c(c1)CCCN3C)CC2,/,/,-8%,-15%,/,/
Cc1c(C(=O)NCc2ccc(F)cc2)sc2nc(-c3ccccc3)cn12,/,-20%[46.1 µM],-19%,-21%,/,28
CC(C)(C)c1ccc(CSc2ccc(S(=O)(=O)N3CCOCC3)cn2)cc1,/,/,/,/,10µM*,?
